# Compound activity deposited in PubChem by several laboratories.
# Rows were chosen to be rich in hits. Some 1.4% of all compounds tested hit in one or more screens of this group.
# MRP reversal: compounds reversing MRP-mediated drug resistance | H69AR cells + 2 uM doxorubicin, CellTiter-Glo, 72 h | 85,000 tested, 0.04% active | differential viability (reversal), % at 10 µM | AID 602;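 active means viability drop by adding the cancer drug above about 55%, with treated viability meeting a 40% cutoff, limit read from the data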;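 further: viability without doxorubicin minus viability with 2 µM doxorubicin for each compound; larger differential means the compound sensitizes cells more to doxorubicin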
# HUVEC tox IL1B: toxic to HUVEC cells under IL-1B stimulation; HUVEC cell count loss, Hoechst imaging, IL-1B stimulated; cell count reduction, % at 2 µM; 94,000 tested, 0.41% active;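 active means cell count reduction more than 3 SD above the screen-wide mean, cut at about 70% in these data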;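 further: normalized per plate to untreated control cells as the no-loss baseline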
# NFkB transloc inh: blocks IL-1B driven NFkB nuclear translocation in HUVEC cells | HUVEC IL-1B NFkB p65 nuclear translocation imaging | inhibition, % at 2 µM | 94,000 tested, 0.43% active;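 active means inhibition above about 30% together with a positive call from visual inspection of the well image, limit read from the data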;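 further: nuclear over cytoplasmic p65 intensity ratio measured by imaging; 0% = IL-1B stimulated DMSO wells and 100% = unstimulated DMSO wells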
# IL1B NFkB pot: enhances IL-1B driven NFkB nuclear translocation | HUVEC IL-1B NFkB p65 nuclear translocation imaging | 94,000 tested, 0.3% active | activation, % at 2 µM;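 active means activation above 40%, about the mean plus 3 SD, also judged a hit on visual image review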;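 further: percent activation is computed from the nuclear over cytoplasmic p65 intensity ratio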
# SDO1 yeast rescue: restores growth of sdo1-depleted yeast. S. cerevisiae sdo1-depleted JHY4D growth rescue, OD600 30 h; stronger effect = higher value; pdr5 snq2 efflux-pump mutant strain. z-score at 10 µM. 140,000 tested, 0.21% active;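 active means z-score above 3 at both the 24 hr and the 30 hr optical density reads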;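 further: z-score against mean and SD of all compound wells on the same plate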
# MRP-1 activ: MRP-1 activation | H69AR cells + doxorubicin, viability rescue, CellTiter-Glo | viability increase, % at 10 µM | 140,000 tested, 0.61% active | AID 799;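 active means viability gain under doxorubicin at or above a set limit, the compound median plus 3 SD, cut at about 4.7% in these data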;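 further: MRP-1 overexpressing cells given doxorubicin 25 µM after compound pretreatment; 18-22 h compound pretreatment then 72 h with doxorubicin before readout; 0% = doxorubicin-only wells and 100% = vehicle-treated cells without doxorubicin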
# sdo1 rescue conf: SDO1-depleted yeast growth rescue confirmation; S. cerevisiae JHY4D (SDO1-depleted) growth rescue, OD600, 30 h; stronger effect = higher value; efflux-deficient strain, SNQ2 and PDR5 mutated; OD recovery (concentration not given with the values); shares compounds with SDO1 yeast rescue; 440 tested, 44% active;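 active means yeast growth recovered at 30 hours, either rising with dose fitted slope above 0.001 or with average optical density gain above 0.07, some results past the limit were not filed as active; inactive means growth falling with dose or no effect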;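 further: gain in OD600 from 0 h to 30 h averaged across all seven doses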
# Numbers without * were called inactive; / = no result shown.
SMILES,MRP reversal,HUVEC tox IL1B,NFkB transloc inh,IL1B NFkB pot,SDO1 yeast rescue,MRP-1 activ,sdo1 rescue conf
C#CCOc1ccc(Cl)cc1/C=N/O,6.9,12.4,-16.3,16.3,1.3,-2.7,/
COc1ccc(NS(=O)(=O)c2ccc3nc(COc4ccc(C#N)cc4)[nH]c3c2)cc1,/,/,/,/,0.75,3.7,/
Cc1cc(S(=O)(=O)NCC(C)C)ccc1OCC(=O)NCC1CCCO1 (stereo not given),/,/,/,/,7.79*,-2.6,0.0689
CCc1ccc(C(C)NC(=O)c2ncn[nH]2)cc1 (stereo not given),/,/,/,/,0.12,0.1,/
COC(=O)c1cc(C(=O)OCC(=O)Nc2ccccc2OC(F)F)cc([N+](=O)[O-])c1,/,/,/,/,-0.5,3.0,/
Cc1cccc(CN2C(=O)N/C(=C/c3cc(C)n(-c4cc(C)ccn4)c3C)C2=O)c1,/,-11.3,2.7,-2.7,0.29,1.0,/
C=CC[C@@H]1Cc2c(Br)ccc(Br)c2[C@@H](CC=C)N1,/,/,/,/,6.52*,-1.1,0.104*
CC(C)CNC(=O)c1ccccc1SCC(=O)NC12CC3CC(CC(C3)C1)C2,/,/,/,/,-0.96,-2.4,/
CCOC(=O)c1c(NC(=O)CSc2nnc(-c3ccncc3)n2Cc2ccco2)sc(C)c1C,15.1,7.4,-2.6,14.6,-1.12,-0.6,/
Cc1ccccc1-c1nc2cc(Cl)ccc2o1,4.8,-12.1,0.3,-0.3,1.81,-3.7,/
O=C(NCCCN1CCN(CCCNC(=O)c2cccc([N+](=O)[O-])c2)CC1)c1cccc([N+](=O)[O-])c1,/,/,/,/,11.3*,-2.7,0.0546
COc1ccc2nc(/N=C(\N)NC(=O)N3c4ccccc4Sc4ccccc43)nc(C)c2c1,/,/,/,/,-1.7,-4.6,/
COC(=O)C1C(=O)OC(C)(C)C1C(C)C(=O)c1ccccc1 (stereo not given),19.8,19.0,-6.7,6.7,4.85*,0.2,0.0359
Cc1cc(C)nc(SCC(=O)O)n1,-3.9,/,/,/,1.25,-0.8,/
Cc1nc2ccccn2c1C(=O)NCCCN1CCOCC1,13.0,-15.0,-9.0,9.0,1.94,-0.6,0.0889*
COc1ccc(S(=O)(=O)N2CCCC(C(=O)Nc3cccc(C(C)=O)c3)C2)cc1 (stereo not given),-24.9,-19.5,5.8,-5.8,1.77,-2.9,0.0502
CC(=O)c1cnn(-c2cc(Oc3cccc(C)c3)ncn2)c1C,/,4.7,14.4,-14.4,6.88*,1.0,0.0502
COc1ccccc1N1C(=O)CC(Sc2n[nH]c(-c3cccc(C)c3)n2)C1=O (stereo not given),/,/,/,/,0.76,-1.2,/
CCc1cc(=O)oc2cc(OC(C)C(=O)O)c(Cl)cc12 (stereo not given),-1.2,/,/,/,3.07*,-0.7,0.0919*
CCN(CC)CCN1C(=O)C(O)=C(C(=O)c2ccco2)C1c1ccccn1 (stereo not given),10.9,11.0,-30.7,30.7,-0.59,-0.8,/
O=[N+]([O-])c1cc(S(=O)(=O)N2CCCC2)ccc1N/N=C/c1ccncc1,/,/,/,/,0.23,-1.8,0.0531
O=C(O)CSc1nnc(-c2ccccc2)o1,4.3,/,/,/,0.73,0.7,/
Cc1ccccc1N=C(NOCc1ccc(Cl)cc1Cl)c1nonc1N,-0.4,/,/,/,-1.67,1.0,/
CCc1ccc(S(=O)(=O)NCCc2csc(-c3cccnc3)n2)s1,11.1,10.9,-1.5,1.4,4.36*,-0.3,0.0517
Cc1ccc(Cn2c(Sc3ncccn3)nc3c2c(=O)[nH]c(=O)n3C)cc1,25.1,/,/,/,0.8,-0.7,/
SMILES,MRP reversal,HUVEC tox IL1B,NFkB transloc inh,IL1B NFkB pot,SDO1 yeast rescue,MRP-1 activ,sdo1 rescue conf
Cc1cc(C)nc(N(C#N)S(=O)(=O)c2ccc(Br)cc2)n1,-2.8,-18.8,-1.7,1.7,12*,0.7,0.0373
COc1cc(C2Nc3cccc4cccc(c34)N2)ccc1OC(C)=O,/,-44.1,-1.1,1.1,-0.54,-1.2,/
FC(F)(F)c1cccc(Cn2nnnc2-c2cc(Cl)cc(Cl)c2)c1,/,-27.2,16.0,-16.0,-1.84,-4.5,/
CN1CCN(c2oc(COc3ccc(-c4ccccc4)cc3)nc2C#N)CC1,5.5,5.7,-21.7,21.7,-1.35,-3.6,/
O=C(NCCO)c1nc(NCCO)c2ccccc2n1,9.3,-5.3,-18.0,18.0,5.58*,-1.6,0.0311
O=C(COC(=O)CNS(=O)(=O)c1cccc(Br)c1)Nc1ccccc1Sc1ccccc1,/,/,/,/,-0.54,-0.1,/
CCc1ccc(S(=O)(=O)NCCc2csc(-c3ccccc3)n2)s1,4.7,-18.4,-5.9,5.9,4.3*,-4.8,0.0678
O=C(N=NC(=O)c1ccco1)c1ccc2c(O)n(N3C(=O)c4ccccc4C3=O)c(O)c2c1,/,/,/,/,3.51*,-1.0,0.0749*
